High-throughput results as filed in PubChem BioAssay.
Shown are actives, neighbours in structure and some others; about 4% of the full set was active somewhere.
ADAM10 inh: inhibits human ADAM10 | AID 720582 | actives 0.62% (n = 370,000) | inhibition, % at 7 µM | O14672 | recombinant ADAM10, EDANS/DABCYL FRET peptide cleavage, 3 h;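 active = inhibition above a per-campaign cutoff equal to the mean of compounds falling between control-based bounds plus 3 SD, cut at about 20% in these data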;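 note: 0% = DMSO wells while the 100% control is not disclosed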
ADAM17 inh: ADAM17 inhibition, QFRET primary screen | recombinant ADAM17, EDANS/DABCYL FRET peptide cleavage | inhibition, % at 6.95 µM | actives 0.83% (n = 370,000);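 active = inhibition above the mean of compounds lying between control limits plus 3 SD, set per campaign, cut at about 8.5% in these data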;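 note: 0% = DMSO-only wells as the low control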
FAS TE block: FAS thioesterase (human) inhibition | inhibition, % at 15 µM | P49327 | recombinant FAS-TE, OMFH fluorogenic substrate, fluorescence endpoint | actives 0.67% (n = 360,000);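 active = compounds whose normalised, plate-corrected inhibition of enzyme fluorescence in the single-dose primary screen is 50% or more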;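 note: 0% = DMSO with enzyme and 100% = substrate without enzyme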
NR3A LBD binder: NR3A (human) ligand-binding domain modulation | NR3A LBD differential scanning fluorimetry, Tm shift; 0% = protein alone, 100% = glycine-bound protein | Tm shift relative to glycine control, % at 25 µM | actives 2.5% (n = 340,000) | AID 1259313;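 active = melting temperature shift of at least 10% of the positive control shift, at one fixed dose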
aDG glyco up: increases alpha dystroglycan glycosylation; Pro5-aDG cells, alpha-DG glycosylation AlphaScreen (IIH6); 0% Pro5, 100% B10-LARGE cell signal; activation, % at 10 µM; actives 0.22% (n = 360,000); AID 624168;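 active = activation of at least 8% versus controls, or a plate z-score of at least 8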;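 note: Pro5 are CHO cells carrying HIG-tagged alpha-DG that lacks glycosylation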
FAS-TE inh conf: confirmation of human fatty acid synthase thioesterase inhibitors | shares compounds with FAS TE block | recombinant FAS-TE, OMFH fluorogenic substrate, fluorescence | inhibition, % at 15 µM | actives 45% (n = 2,300);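 active = compounds inhibiting the enzyme by at least 50% at 15 µM in any one of the replicates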;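 note: 0% = enzyme with DMSO only and 100% = wells lacking enzyme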
An asterisk follows results filed as active; i = inactive; . = no result given.

SMILES	ADAM10 inh	ADAM17 inh	FAS TE block	NR3A LBD binder	aDG glyco up	FAS-TE inh conf
CCOC(=O)[C@]12Cc3cc(Cl)ccc3[C@H]1N(C1CCCCC1)C(=O)c1ccccc12	.	.	77*	.	0	71*
CCCCCN1C(=O)c2cc(OC)ccc2[C@@]2(C(=O)OCC)Cc3cc(Cl)ccc3[C@@H]12	-11	-3	85*	.	0	11
COC(=O)C1=C(c2ccc(Cl)c(C(F)(F)F)c2)C[C@@H]2CC[C@H]1N2C(=O)NCc1cc(C)oc1C(F)(F)F	-4	-2	18	-9	1	.
CC(=O)N1CCN(CCN=Cc2c(O)n(-c3ccc(C)cc3)c(=S)[nH]c2=O)CC1	9	-1	0	-7	0	.
Cc1cccc(C)c1-n1nnnc1C(c1cc2ccccc2o1)N1CCC(n2c(=O)[nH]c3ccccc32)CC1 (stereo not drawn)	2	-2	81*	.	-1	-2
O=C1NCN(c2ccccc2)C12CCN(C(c1cccc3ccccc13)c1nnnn1-c1ccc3c(c1)OCCO3)CC2 (stereo not drawn)	-12	-7	88*	.	0	8
O=C(N/N=C/c1c(O)n(C2CCCCC2)c(=S)[nH]c1=O)c1ccccc1O	-6	-8	55*	22*	0	42*
COc1ccccc1NC(=O)COC(=O)c1cn(C)c2ccccc12	2	1	16	1	0	.
CCOC(=O)[C@]12Cc3cc4ccccc4cc3[C@H]1N(Cc1ccccc1)C(=O)c1cc(OC)ccc12	0	2	65*	.	0	20
O=C(c1cc2cc(Br)ccc2[nH]1)N1CCC2(CC1)OCCO2	-2	-4	-3	-3	0	.
COC(=O)c1cc2c(s1)=NC=NP=2(N1CCOCC1)N1CCOCC1	-43	-11	-6	-1	0	.
Cc1ccccc1-c1ccc2c(c1)C1c3c(-c4ccccc4)nnn3-c3ccccc3C(=O)N1CC2 (stereo not drawn)	-1	-3	79*	.	0	13
N#C/C(N)=C(/N)C#N	-35	-12	-4	2	0	.
Cc1cc(=O)oc2cc(OCC(=O)N3CCN(C(C)c4ccccc4)CC3)c(Cl)cc12 (stereo not drawn)	i	i	60*	-1	0	67*
CC(C)n1c(=O)c(C=Nc2ccc(S(N)(=O)=O)cc2)c(O)n(Cc2ccco2)c1=O	-8	-2	-8	-2	0	.
O=c1[nH]c2ccccc2n1C1CCN(C(c2cccc3ccccc23)c2nnnn2Cc2ccccc2)CC1 (stereo not drawn)	18	6	80*	.	-1	28
COc1ccc(-n2nnnc2C(c2cccs2)N2CCC(n3c(=O)[nH]c4ccccc43)CC2)cc1 (stereo not drawn)	3	1	28	.	0	.
CCOC(=O)[C@]12Cc3cc(OC)ccc3[C@H]1N(C)C(=O)c1ccccc12	4	0	-6	.	0	.
CCCC(CCC)C(=O)OC[N+](C)(C)CCOC(=O)C(O)(c1ccccc1)C1CCCC1 (stereo not drawn)	-2	-1	-3	0	0	.
O=[N+]([O-])c1ccc(NCc2ccc(Cl)cc2)c2ccncc12	7	3	73*	5	0	58*
O=C1NCN(c2ccccc2)C12CCN(C(c1cc3ccccc3o1)c1nnnn1-c1ccc3c(c1)OCCO3)CC2 (stereo not drawn)	17	4	74*	.	0	21
COc1ccc(NC(=O)c2cn(CCC#N)nc2-c2ccccc2)cc1	-4	-1	-10	-5	0	.
COC(=O)C1=C(c2ccccc2OCc2ccccc2)C[C@@H]2CC[C@H]1N2C(=O)NCc1ccc(C(F)(F)F)cc1	9	3	16	-1	1	.
CC(C)n1c(=O)c(C=Nc2cccc([N+](=O)[O-])c2)c(O)n(CCc2ccccc2)c1=O	6	2	57*	-6	0	18
CCOC(=O)[C@]12Cc3cc(Cl)ccc3[C@H]1N(C(C)C)C(=O)c1ccccc12	-9	-4	68*	.	0	11
SMILES	ADAM10 inh	ADAM17 inh	FAS TE block	NR3A LBD binder	aDG glyco up	FAS-TE inh conf
CCOC(=O)[C@]12Cc3cc(OC)ccc3[C@H]1N(C1CCCCC1)C(=O)c1ccccc12	-6	-2	77*	.	0	72*
Cc1cccc(C)c1-n1nnnc1C(c1ccccc1OC(F)(F)F)N1CCC(n2c(=O)[nH]c3ccccc32)CC1 (stereo not drawn)	-12	-5	54*	.	0	22
CSc1nc(N)c(N=Nc2ccc([As](=O)(O)O)cc2)c(=O)[nH]1	-8	9.1*	54*	-2	0	59*
S=C(NCCc1ccccc1)N1Cc2cc(N3CCCCC3)ccc2-n2nncc2C1	2	2	27	.	0	.
COc1ccc(C(c2nnnn2-c2c(C)cccc2C)N2CCC3(CC2)C(=O)NCN3c2ccccc2)cc1 (stereo not drawn)	12	5	50*	.	0	27
CCCCN1CCC(C#N)(Nc2ccccc2)CC1	7	3	-7	-2	0	.
CCOC(=O)[C@]12Cc3cc(OC)c(OC)cc3[C@H]1N(Cc1ccccc1)C(=O)c1ccccc12	12	0	12	-1	0	.
CCOC(=O)[C@]12Cc3cc(Cl)ccc3[C@H]1N(CC(=O)OC)C(=O)c1ccccc12	.	.	55*	.	0	28
CC(C)(C)n1nnnc1C(c1cccc2ccccc12)N1CCC2(CC1)C(=O)NCN2c1ccccc1 (stereo not drawn)	-3	-2	77*	.	0	19
CCC(C)NC(=O)c1c(N)n(CC2CCCO2)c2nc3ccccc3nc12 (stereo not drawn)	i	i	8	-20	0	.
CCOC(=O)[C@]12Cc3cc4ccccc4cc3[C@H]1N(Cc1ccccc1)C(=O)c1ccccc12	4	0	61*	.	0	13
COC(=O)C1=CO[C@@H](C)[C@@H]2CN3CC[C@]4(C(=O)Nc5ccccc54)[C@@H]3C[C@H]12	2	-4	-5	-1	0	.
O=C(NCc1ccccc1)c1cccn(Cc2ccccc2)c1=O	-105	-34	3	-1	0	.
COC(=O)[C@@H]1[C@@H](C(=O)OC)C2(c3ccccc3-c3ccccc32)N(c2ccc(Cl)cc2)N1C#N	3	-2	17	3	-1	.
CC1CCCN(C(=O)CCl)C1 (stereo not drawn)	-2	2	-5	-2	0	.
CCN(CC)CCCN=Cc1c(O)n(-c2ccccc2F)c(=O)[nH]c1=O	-4	-4	-4	1	0	.
